Shown are actives, neighbours in structure and some others; about 3.7% of the full set was active somewhere.
D3 ag = qHTS of D3 Dopamine Receptor Agonist: qHTS; actives 0.58% (n = 410,000); D(3) dopamine receptor (Homo sapiens), P35462; D3R DiscoveRx beta-arrestin cells, luminescence, 90 min; max activation, %; AID 652048, 2013; in the data active means max activation above about 30%; further: 0% is about no effect
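Agonist-mode cell screen: cells plated at 1500/well and incubated overnight at 37 °C, then exposed to library compounds for 90 min at 37 °C. Detection reagent was added for 30–60 min at room temperature, and luminescence was read.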
B2AR arrestin = qHTS assay of beta-arrestin-biased ligands of beta2-adrenergic receptor. beta-arrestin recruitment to beta2AR, cell-based reporter. Potency, µM (series often up to 46.1 µM), for inactives: top-dose activation, usual class: activators. actives 0.02% (n = 330,000). AID 492947, 2010;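 further: potency means the concentration at half of the fitted maximal effect; 0% = DMSO controls and full agonism = EC100 isoproterenol or metaproterenol; nearly all actives have a fitted effect of over 65% in size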
BRCA1 expr up = qHTS Assay to Identify Small Molecule Activators of BRCA1 Expression | actives 1.1% (n = 380,000) | Potency, µM (series often up to 46.1 µM), inactives show at the top dose activation, usual class: activators | AID 624202, 2012 | MCF7-BRCA1-FFLuc reporter, luminescence, 48 h; response scale: scaled: vehicle 0%, 10 µM genistein 100%; further: potency means the concentration at half of the fitted maximal effect; nearly all actives have a fitted effect of over 80% in size
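48 h compound treatment of MCF7-BRCA1-FFLuc cells (phenol-red free MEM, 37 °C), then 15 min with luciferase substrate and luminescence imaging.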
D3 antag = qHTS of D3 Dopamine Receptor Antagonist: qHTS; D(3) dopamine receptor (Homo sapiens), P35462; D3R cells, DiscoveRx beta-arrestin luminescence, antagonist mode; active compounds read low; max response, negative = inhibition, %; actives 2.5% (n = 360,000); AID 652054, 2013; in the data active means max response below about -50%; inconclusive means no clear call, values can overlap the other calls; further: on the % scale 0 is the no-effect control and ±100 the full control effect
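Cells expressing the human receptor were seeded at 1500 cells/well, incubated overnight at 37 degrees C in 5% CO2, then exposed to library compounds with dopamine controls for 90 minutes at 37 degrees C before luminescent detection.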
PTHR1 ag = qHTS for PTHR1 Agonists: Primary Screen; Parathyroid hormone/parathyroid hormone-related peptide receptor (Homo sapiens), Q03431; HEK293 GP2 PTHR1 cells, GloSensor cAMP luminescence, 1 h; Potency, µM (top dose mostly 115 µM), without a hit: top-dose activation, hits mostly activators; actives 0.075% (n = 410,000); AID 743266, 2014; further: potency means the concentration at half of the fitted maximal effect; nearly all actives have a fitted effect of over 55% in size
Target sequence (Q03431 whole entry, looked up): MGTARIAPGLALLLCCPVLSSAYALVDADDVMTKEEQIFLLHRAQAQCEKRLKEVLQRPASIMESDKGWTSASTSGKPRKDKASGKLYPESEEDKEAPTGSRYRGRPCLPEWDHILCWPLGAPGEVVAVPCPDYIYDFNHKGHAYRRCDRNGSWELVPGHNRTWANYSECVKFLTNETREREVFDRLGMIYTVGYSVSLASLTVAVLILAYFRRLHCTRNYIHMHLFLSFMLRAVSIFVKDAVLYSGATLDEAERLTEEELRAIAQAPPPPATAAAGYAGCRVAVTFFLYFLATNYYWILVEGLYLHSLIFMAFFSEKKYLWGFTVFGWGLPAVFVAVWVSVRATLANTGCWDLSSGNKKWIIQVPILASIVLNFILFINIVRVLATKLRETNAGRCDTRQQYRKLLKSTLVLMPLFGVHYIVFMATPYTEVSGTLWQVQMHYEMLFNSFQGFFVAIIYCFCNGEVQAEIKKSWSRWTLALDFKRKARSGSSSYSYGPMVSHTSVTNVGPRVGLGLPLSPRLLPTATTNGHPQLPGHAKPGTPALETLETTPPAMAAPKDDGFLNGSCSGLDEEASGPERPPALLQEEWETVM
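HEK-293-derived GP2 cells expressing PTHR1 and a GloSensor cAMP reporter, 3,000/well, plated overnight, given luciferin plus IBMX (each 0.5 mM as added) for 1 h at 37 °C, then compound for 1 h at 37 °C. Luminescence was read after 15 min at room temperature.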
RGS4 inh = Inhibitors of Regulator of G Protein Signaling (RGS) 4: qHTS | Regulator of G-protein signaling 4 (Homo sapiens), P49798 | Transcreener GDP fluorescence polarization, RGS4-accelerated GTP hydrolysis | Potency, µM (top dose mostly 114 µM), inactives show at the highest dose activity change, negative = inhibition, usual class: inhibitors | actives 0.039% (n = 390,000) | AID 504845, 2011; further: potency means the concentration at half of the fitted maximal effect; on the % scale 0 is the no-effect control and ±100 the full control effect; nearly all actives have a fitted effect of over 75% in size
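MLSMR compounds (23 nl, pin-transferred) preincubated 10 min at room temperature with a 500nM (2x) first reagent, then RGS4 at 900nM (2x) plus Transcreener GDP mix added; fluorescence polarization (620/688 nm) read before and after 90 min at 30 °C.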
The depositor's hits bear a star; i = inactive; ? = inconclusive; . = not tested or not shown; [ ] = dose if it differs, or a comment. Unless noted, the call rests on the fitted dose curve; in most records, active means well fitted curve in the direction sought with a large enough effect; inconclusive means small, poorly fitted or top-dose-only effect, or another doubt; inactive means no such curve, though single readings can be large; an effect the other way counts as inactive or inconclusive.

SMILES	D3 ag	B2AR arrestin	BRCA1 expr up	D3 antag	PTHR1 ag	RGS4 inh
Cc1ccc(NC(=O)C(=O)NNC(=O)c2cccs2)cc1	3	0%	37%	-4	-5%	15%
CCC(CC)C(=O)N(C)c1c(C)nc2c(OCc3cccc(Cl)c3)cccn12	-3	.	0%	-62*	-1%	.
Cc1ccnc(Nc2nc(-c3ccc(O)cc3O)cs2)c1	2	0%	7.9µM*	-13	-18%	0%
O=C(NC1CCCCCCC1)c1c(O)c2ccccc2[nH]c1=O	9	0%	10µM*	-4	-10%[57.5 µM]	13%
CCOC(=O)c1nnc2c(-c3ccc(OC)cc3)c(C)nn2c1N	-3	.	7%	.	17%	10%
COc1ccc(C2C(C(=O)Nc3ccc(C)cc3C)=C(C)Nc3nc(SCc4cccc(C)c4)nn32)c(OC)c1 (stereo unspecified)	-16	.	0%	.	-18%	-15%
O=C(Cn1c(=O)n(Cc2ccc3c(c2)OCO3)c(=O)c2oc3ccccc3c21)Nc1ccc(F)cc1	6	.	.	.	-6%	11%
Clc1ccc2c(c1)N=C(N1CCNCC1)c1ccccc1N2	.	.	.	.	.	410%[56.9 µM]
Cc1ccc(NC(=O)c2ccco2)c([N+](=O)[O-])c1	-13	0%	7.9µM*	-27	-11%	?
CCCc1cc(N2CCCC(C(=O)Nc3cc(Cl)ccc3OC)C2)n2ncnc2n1 (stereo unspecified)	-1	.	-1%	20	i	-14%
Cc1ccc(N(C(=O)c2nsc(Cl)c2Cl)C(C(=O)NC2CCCC2)c2ccc(O)cc2)cc1C (stereo unspecified)	-31	-1%	-87%	-52*	-17%	2%
CC(=O)Nc1ccc(NC(=O)C2Cc3c(-c4cccc(NC(C)=O)c4)ccnc3O2)cc1 (stereo unspecified)	-14	.	-12%	0	?	.
CCCCCOc1ccccc1CN1C(=O)C(=O)c2cc(C)ccc21	-16	.	.	.	-85%	-52%
COc1ccc(-n2cc(CNCCc3cscn3)c(-c3ccccc3Cl)n2)cc1	-9	0%	-2%	-101*	i	-5%
CCCCN(CCCC)c1ccc(/C=C2\C=Cc3ccccc32)cc1	.	.	1%	.	.	.
O=C(CN(c1cc(C(F)(F)F)ccc1Cl)S(=O)(=O)c1ccccc1)NCCc1ccccc1	0	.	-37%	.	i	-25%
CN1CCc2cccc3c2[C@@H]1Cc1ccc(O)c(O)c1-3	44*	0%	-64%	-18	-16%	i
O=C(NCc1cccs1)Nc1ccc2c(c1)OCO2	5	0%	10µM*	1	-9%[57.5 µM]	-2%
Cc1c(Cl)cccc1NC(=S)NC1CCN(Cc2ccccc2)CC1	-13	-1%	-39%	-72*	-16%	-38%
O=c1c2c3c(sc2nc2n1CCC2)CCC3	-1	0%	4%	-52*	-1%[57.5 µM]	0%
O=C(c1ccc2c(c1)OCO2)C1CCCN(Cc2cn[nH]c2-c2ccccc2)C1 (stereo unspecified)	-17	0%	-1%	-13	-72%	-16%
O=C(c1cccs1)N1CCN(c2ccc(Cl)cc2)CC1	-1	-1%	72%	8	-17%	-18%
Cc1ncc(C(=O)O)c(C(=O)O)c1N	2	0%	-5%	-8	0%	23%
OCCN1CCN(CCOc2ccccc2-c2ccccc2)CC1	-24	0%	-22%	-85*	?	?
COc1ccc(C(=O)CC(=O)c2ccc(OC)cc2)cc1	-1	0%	48%	3	-4%	6%
SMILES	D3 ag	B2AR arrestin	BRCA1 expr up	D3 antag	PTHR1 ag	RGS4 inh
Cc1nc2ccccc2c2oc(C(=O)NCCCN3CC(C)CC(C)C3)cc12 (stereo unspecified)	-17	0%	21%	-65*	-21%	24%
O=C(Nc1ccc(Cl)cc1)OCc1cncs1	-5	0%	11µM*	9	-23%	-3%
CCOC(=O)c1cnc2ccc(OC)cc2c1NCCc1ccccc1	-3	.	.	.	?	4%
N/C(=N\OC(=O)Cc1ccccc1)c1cccnc1	-6	0%	96%	0	-17%	25%
Cn1nnc2cc(NC(=O)NCc3ccc4c(c3)OCO4)ccc21	-20	0%	11%	-90*	i	22%
Cc1cc(OC(C)C(=O)NC2CCN(Cc3ccccc3)CC2)c2c(C)cc(=O)oc2c1 (stereo unspecified)	-18	0%	-9%	-62*	6%	-30%[56.9 µM]
CCN1CCN(C(=S)Nc2ccc(Cl)c(Cl)c2)CC1	-31	0%	-15%	-50*	i	-26%
CN(C)CCCNC(=O)c1cc(C(=O)c2c(Cl)cccc2Cl)c[nH]1	-10	1%	-24%	-17	i	22%
O=C(CN1CCC(C(=O)c2ccc(F)cc2)CC1)Nc1ccccc1Cl	-23	0%	-29%	-57*	-11%	-13%
COc1ccc(-c2noc(CCC(=O)NCCCN3CCN(c4ccccc4F)CC3)n2)cc1	-13	0%	3%	-95*	-41%	24%
OC(COC(c1ccc(F)cc1)c1ccc(F)cc1)CN1CCc2ccccc2C1 (stereo unspecified)	-6	3%	-70%	-18	i	-7%
CC(C)CSc1nsc(N)n1	0	0%	13µM*	4	-4%[57.5 µM]	16%
O=C(NCCS(=O)(=O)N1CCN(c2ccccc2)CC1)c1cccc(F)c1	2	0%	-12%	4	-27%	15%
CC(C)c1cccc(-c2csc(C(C)(O)c3ccccc3)n2)c1 (stereo unspecified)	-15	.	0%	-57*	-28%	.
COc1ccc(C(=O)Nc2ccccc2C(=O)Nc2cc(C)ccn2)cc1	3	1%	2.2µM*	-63*	i	-12%
CN(C(=O)Nc1ccc(Cl)cc1Cl)[C@H]1c2cc(Br)ccc2OC[C@H]1CO	18	0%	-29%	-16	-22%	5%
